Source: PubChem (National Center for Advancing Translational Sciences (NCATS))
ELG1 DNA repair: blocks ELG1-dependent DNA repair in HEK293T cells; AID 504467; HEK293T ELG1-luciferase reporter, luminescence, 16 h; DNA damage induced by 5-fluorouridine; actives 2.3% (n = 330,000); Potency, µM (highest dose often 46.1 µM), inactives show top-dose activity change, negative = inhibition, usual class: inhibitors; further: on the % scale 0 is the no-effect control and ±100 the full control effect; nearly all actives have a fitted effect of over 55% in size
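DMSO vehicle served as the neutral condition. Each well held 2,000 cells given 5-fluorouridine plus compound; after 16 hr at 37 °C/5% CO2, ONE-Glo was added and luciferase measured 30 min later.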
SMN2 splice up: enhancers of SMN2 splice variant expression; HEK293 SMN2-luciferase splicing reporter, luminescence, 30-36 h; Potency, µM (top dose mostly 46.1 µM), inactives show at the highest dose activity change, positive = activation, actives largely listed as activators; actives 2.8% (n = 210,000); AID 1458; further: % of control where 0% means no effect; nearly all actives have a fitted effect of over 55% in size
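HEK293 cells carry an SMN2 minigene-luciferase reporter in which exon 7 inclusion puts luciferase in frame. Cells were seeded at 2000 cells/well, attached for 10-12 hours, then exposed to compounds for 30-36 hours at 37C before ONE-Glo luminescence.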
ELG1 genotox: induces genotoxicity in HEK293T cells with luciferase-tagged ELG1. HEK293T ELG1-luciferase reporter, luminescence, 16 h. Potency, µM (highest dose often 46 µM), inactives show at the highest dose activity change, positive = activation, actives largely listed as activators. actives 1.3% (n = 330,000). AID 504466; further: % of control where 0% means no effect; nearly all actives have a fitted effect of over 60% in size
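Reporter readout depends on ELG1 protein level, which increases with genetic stress. After 16 hr compound exposure at 37 °C, luciferase activity was quantified using ONE-Glo.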
FLuc modulator: counter-screen for miR-21 project: firefly luciferase inhibitors or activators | P08659 | purified FLuc, Km substrates, luminescence inhibition | Potency, µM (top dose mostly 57.5 µM), without a hit: at the top dose activity change, negative = inhibition, usual class: inhibitors | actives 6.9% (n = 360,000);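 further: plate controls were vehicle for no effect and reference inhibitor for full effect; nearly all actives have a fitted effect of over 55% in size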
Target sequence (P08659 whole entry, looked up): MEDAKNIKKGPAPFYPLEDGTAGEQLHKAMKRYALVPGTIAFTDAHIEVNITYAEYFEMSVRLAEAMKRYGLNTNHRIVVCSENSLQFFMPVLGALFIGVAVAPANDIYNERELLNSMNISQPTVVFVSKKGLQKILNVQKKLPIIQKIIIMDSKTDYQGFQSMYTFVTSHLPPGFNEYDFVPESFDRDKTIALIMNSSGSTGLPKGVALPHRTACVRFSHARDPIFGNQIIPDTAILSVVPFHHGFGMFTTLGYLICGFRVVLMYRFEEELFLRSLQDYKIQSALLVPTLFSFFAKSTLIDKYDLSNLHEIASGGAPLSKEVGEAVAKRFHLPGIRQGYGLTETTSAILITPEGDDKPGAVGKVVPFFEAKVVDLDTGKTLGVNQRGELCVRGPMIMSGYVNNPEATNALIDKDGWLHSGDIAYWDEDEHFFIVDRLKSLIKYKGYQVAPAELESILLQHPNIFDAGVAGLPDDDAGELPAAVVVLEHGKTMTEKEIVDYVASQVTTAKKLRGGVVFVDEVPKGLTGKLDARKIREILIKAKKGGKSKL
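Biochemical qHTS of compounds, final roughly 60 µM downward over six points, against 10 nM purified firefly luciferase using Km concentrations of substrates (10 uM D-luciferin, 10 uM ATP) in Tris acetate pH 7.5 buffer; luminescence output.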
NPC1 prom act: activates the NPC1 promoter; Huh7 NPC1 promoter luciferase reporter, 24 h; Potency, µM (top dose mostly 9.22 µM), for inactives: top-dose activation, usual class: activators; actives 2.4% (n = 320,000); AID 485313; further: % of control where 0% means no effect; nearly all actives have a fitted effect of over 60% in size
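Huh7 reporter cells (NPC1 promoter driving luciferase) are dosed with compound for 24 h at 37 °C, 5% CO2; luciferase detection reagent is then added and luminescence measured after 10 min at ambient temperature.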
Rab9 prom act: activates the Rab9 promoter; AID 485297; actives 2.8% (n = 320,000); Potency, µM (titrated, usually from 9.22 µM), inactives show top-dose activation, negative = inhibition, usual class: activators; Huh7 Rab9 promoter-luciferase reporter, luminescence, 24 h; further: % of control where 0% means no effect; nearly all actives have a fitted effect of over 60% in size
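Rab9 promoter-driven luciferase in stably transfected Huh7 cells; 1500 cells/well rested 2 h, exposed to compound in DMSO for 24 h at 37 °C, 5% CO2. Luminescence read 10 min after adding luciferase reagent at ambient temperature.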
* hit, by the source's call; ? = inconclusive; . = no result shown; ! = a repeat was not active. Most compounds without a hit are left out; they make up all but 9.4% or so of the library. The call rests on the fitted dose curve; in most records, active means well fitted curve in the direction sought with a large enough effect; inconclusive means small, poorly fitted or top-dose-only effect, or another doubt; inactive means no such curve, though single readings can be large; an effect the other way counts as inactive or inconclusive. Potency means the concentration at half of the fitted maximal effect.

SMILES	ELG1 DNA repair	SMN2 splice up	ELG1 genotox	FLuc modulator	NPC1 prom act	Rab9 prom act
COc1ccc(OCc2cc(/C=N\NC(=O)c3ccccc3)ccc2OC)cc1	?	.	?	12µM*	?	?
N=c1oc2ccccc2cc1-c1nc(-c2ccccc2)cs1	?	2%	8%	4.8µM*	2%	12%
COc1ccc2c(c1)CCc1c(C(=O)NCc3ccco3)noc1-2	?	7.1µM*	?	7.6µM*	3.5µM*	1.6µM*
CCc1nc(SCC(=O)c2ccc3c(c2)OCCO3)c2ccccc2n1	?	-37%	-6%	?	0%	-1%
CCn1cc(/C=C(\NC(=O)c2ccccc2F)C(=O)NCCCN2CCOCC2)c2ccccc21	1%	.	-1%	5%	1%	-4%
CC(=O)c1c(C)[nH]c(C(=O)Nc2ccc(C)cn2)c1C	?	0.79µM*	?	0.43µM*	0.71µM*	0.25µM*
COc1ccc(OCC(=O)Nc2nc3c(s2)CCCC3)cc1	18%	.	2%	?	11%	6%
COc1cc(C)ccc1OCc1cc(C(=O)N(C)CCCN2CCOCC2)no1	?	.	18µM*	12µM*	2.8µM*	2.5µM*
Cc1cccc(-n2ncc3c(NCCN4CCOCC4)ncnc32)c1	8%	-9%	0%	?	26%	29%
O=S(=O)(c1ccc(F)cc1)N1CCC(n2c(C(F)(F)F)nc3cccnc32)CC1	.	.	.	-10%	.	.
CCNC(=O)CC1C(=O)N(c2ccc(C)cc2)C(=O)N1Cc1ccc(C)cc1 (stereo not drawn)	.	-4%	.	-2%	.	.
COc1cc(NC(=O)c2ccc(S(=O)(=O)N(C)c3ccccc3)cc2)cc(OC)c1	23µM*	.	-7%	.	.	.
COc1cccc(N2CCN(C(=O)c3cnn(-c4ccccc4Cl)c3C3CCN(C(=O)OC(C)(C)C)CC3)CC2)c1	.	.	.	-2%	.	.
N/C(=N\OC(=O)c1cccc2ccccc12)c1cccnc1	?	.	?	12µM*	20%	28%
C=C(C)Cc1c(C)c(C#N)c2[nH]c3ccccc3n2c1=O	21µM*	.	-7%	-5%	-3%	3%
CCOc1ccc(-c2cccc(NC(=O)c3ccco3)c2)nn1	-6%	.	-3%	21µM*	1%	-4%
Cc1cc(C)c2c(=O)cc(C(=O)Nc3sc4c(c3C#N)CCCC4)oc2c1	.	-4%	.	?	.	.
COc1ccc(/C=C(\CC(=O)O)c2nc3ccccc3s2)cc1O	8%	10%	6%	?	2%	-2%
CC(C)(C)NC(=O)Nc1nnc(SCC(=O)NC2CCCCC2)s1	?	.	1%	11µM*	17%	20%
COc1cc(-c2nc3ccc(C)cn3c2Nc2ccc3c(c2)OCCO3)ccc1O	8%	?	4%	21µM*	1%	0%
COc1ccc(CN(C(=O)CSc2nnc(-c3ccccc3C)o2)c2ccc(F)cc2)cc1	?	-15%	-6%	-1%	-2%	1%
CCCCOCCOCCSC#N	.	-5%	.	.	.	.
CCN=C(Nc1ccc2c(c1)OCO2)SC1CC(=O)N(c2ccc(OC)cc2)C1=O (stereo not drawn)	16µM*	-27%	-14%	-2%	-5%	-2%
CCC(=O)Nc1nc(-c2ccccc2)ns1	?	11µM*	14%	15µM*	4µM*	2µM*
CN1CCS/C1=C\C=C1/SC(=S)N(CC(=O)O)C1=O	3%	0%	-3%	13µM*	-2%	1%
CCOC(=O)c1ccc2nc(C)cc(Nc3ccc(OC(C)C)cc3)c2c1	.	-23%	.	4%	.	.
COc1cccc(NC(=O)c2ccncc2)c1	?	-2%	-3%	-5%	2%	-4%
